In article PMC12215968:

Each substance was assayed against Ubiquitin-ribosomal protein eS31 fusion protein (UniProt P62979) (assay: cross-link between two proteins; cross-linking mass spectrometry).

Listed as a hit, yes:
Ubiquitin carboxyl-terminal hydrolase 5, P45974
Ubiquitin-conjugating enzyme E2 N, P61088
Ubiquitin-conjugating enzyme E2 K, P61086
